# Measurements published in PubChem BioAssay (NCATS).
# Several values for one entry are separate records, joined by “and”; a condition that tells them apart may be missing. Identical values can stand only once. Records with an inconclusive call do not appear. Values without a mark were called inactive. Activity calls are given as the source filed them. Calls come from the whole dose curve; as a rule, active = well fitted curve in the direction sought with a large enough effect; inconclusive = small, poorly fitted or top-dose-only effect, or another doubt; inactive = no such curve, though single readings can be large; an effect the other way counts as inactive or inconclusive. *1 amine or outer side, *2 acyl side, *3 side chain or, on linkers, in order; H or OH if unused. Where a SMILES comes first, the peptide text is derived from it. Bridges are numbered along the chain shown (N, C = ends). [ ]: non-standard residue; d: D form. The star is where a group is joined. ξ: configuration not given here. X5 = NC1=N[C@@H]([C@H](N[*:1])C(=O)[*:2])C[C@H](O)N1; ΔAla(Z-3-ureido) = NC(=O)N/C=C(\N)C(=O)O; d(aThr) = C[C@@H](O)[C@@H](N)C(=O)O; ξThr(3R) = C[C@@H](O)C(N)C(=O)O; β3hOrn = NCCC[C@H](N)CC(=O)*; X3 = CC[C@@H](C)CCCCC(=O)*; dDab = NCC[C@@H](N)C(=O)O; Dap = NC[C@H](N)C(=O)O
# Key:
# [1] = tested on: KB-3-1; assay: Cytotoxic Profiling of Annotated Libraries Using Quantitative High-Throughput Screening (AID 1296008); conditions: Five cell lines viability, CellTiter-Glo ATP luminescence, 48-72 h; max response: active compounds read low; note: nearly all actives have a fitted effect of over 60% in size; note: potency is the fitted concentration of half-maximal effect
# Summary of the method: (§1)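 Cytotoxicity was measured as CellTiter-Glo ATP luminescence, read after 10 min at room temperature. Compound treatment of the cells lasted 48 or 72 hr at 37 degrees Celsius in a qHTS format.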
# [2] = tested on: HaCat; assay: as above; conditions: Five cell lines viability, CellTiter-Glo ATP luminescence, 48-72 h; active compounds read low
# Summary of the method: as §1
# [3] = tested on: NIH3T3; assay: as above; conditions: Five cell lines viability, CellTiter-Glo ATP luminescence, 48-72 h; max response: active compounds read low
# Summary of the method: as §1
# [4] = tested on: C33A; assay: Primary qHTS to identify gynecologic anti-cancer compounds using libraries of approved drugs and bioactive compounds (AID 1345084); conditions: Gynecologic cancer cell panel viability, ATPlite luminescence, 48 h; series mostly up to 57.5 µM; note: nearly all actives have a fitted effect of over 55% in size; note: potency is the fitted concentration of half-maximal effect
# Summary of the method: (§2)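 Five-concentration response, 48 h; readout is ATP-driven luciferase luminescence.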
# [5] = tested on: CASKI; assay: as above; conditions: Gynecologic cancer cell panel viability, ATPlite luminescence, 48 h; series mostly up to 57.5 µM
# Summary of the method: as §2
# [6] = tested on: Es-2; assay: as above; conditions: Gynecologic cancer cell panel viability, ATPlite luminescence, 48 h; series mostly up to 57.5 µM
# Summary of the method: as §2
# [7] = tested on: HeLa; assay: as above; conditions: Gynecologic cancer cell panel viability, ATPlite luminescence, 48 h; series mostly up to 57.5 µM
# Summary of the method: as §2
# [8] = tested on: Hek293T; assay: as above; conditions: Gynecologic cancer cell panel viability, ATPlite luminescence, 48 h, control line for the selectivity index; series mostly up to 57.5 µM
# Summary of the method: as §2
# [9] = tested on: JEG-3; assay: as above; conditions: Gynecologic cancer cell panel viability, ATPlite luminescence, 48 h; series mostly up to 57.5 µM
# Summary of the method: as §2
# [10] = tested on: OV90; assay: as above; conditions: Gynecologic cancer cell panel viability, ATPlite luminescence, 48 h; series mostly up to 57.5 µM
# Summary of the method: as §2
# [11] = tested on: PA-1; assay: as above; conditions: Gynecologic cancer cell panel viability, ATPlite luminescence, 48 h; series mostly up to 57.5 µM
# Summary of the method: as §2
# [12] = tested on: NIH3T3; assay: qHTS assay to identify novel small-molecules to repurpose for Merkel cell carcinoma treatment (AID 1296009); conditions: MCC and control cell lines, CellTiter-Glo viability, 72 h; at 44.8 µM (top of the series); note: nearly all actives have a fitted effect of over 60% in size
# Summary of the method: (§3)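 72 hr, 37 degree celsius; NPC 8-pt / MIPE 11-pt dose response; compound pinned in DMSO; CellTiter-Glo, 10 min RT, luminescence; normalized to no-cell and DMSO controls.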
# [13] = tested on: MCC-13; assay: as above; conditions: MCC and control cell lines, CellTiter-Glo viability, 72 h; series mostly up to 46 µM
# Summary of the method: as §3
# [14] = tested on: MCC-26; assay: as above; conditions: MCC and control cell lines, CellTiter-Glo viability, 72 h; series mostly up to 46 µM
# Summary of the method: as §3
# [15] = tested on: MKL-1; assay: as above; conditions: MCC and control cell lines, CellTiter-Glo viability, 72 h; series mostly up to 46 µM
# Summary of the method: as §3
# [16] = tested on: MKL-2; assay: as above; conditions: MCC and control cell lines, CellTiter-Glo viability, 72 h; series mostly up to 46 µM
# Summary of the method: as §3
# [17] = tested on: UISO; assay: as above; conditions: MCC and control cell lines, CellTiter-Glo viability, 72 h; series mostly up to 46 µM
# Summary of the method: as §3
# % is set by controls: 0 for no effect and ±100 for the full control effect.
compound,measurement,setting,value
FC(F)(F)C(F)(F)C(F)(F)C(F)(F)C(F)(F)F,max response,[1],-12.9%
CC(C)C1=CC2=CC[C@@H]3[C@](C)(CCC[C@@]3(C)C(=O)O)[C@H]2CC1,max response,[1],-11.9%
NCC[C@H](O)C(=O)N[C@@H]1C[C@H](N)[C@@H](O[C@H]2O[C@H](CN)[C@@H](O)[C@H](O)[C@H]2O)[C@H](O)[C@H]1O[C@H]1O[C@H](CO)[C@@H](O)[C@H](N)[C@H]1O,max response,[1],3.67%
C[C@H]1[C@@H](OC(=O)CCC(=O)O)O[C@@H]2OC3(C)CC[C@H]4[C@H](C)CC[C@@H]1[C@@]24OO3,Potency,[1],16.4 µM (active)
CC(C)CCCC(C)NC(C)C (centres undefined),max response,[1],0.846%
[O-][N+](=Nc1ccccc1)c1ccccc1,max response,[1],-7.74%
ClC(Cl)Cl,max response,[1],3.29%
C/C(=C\C(=O)OCCCCCCCCC(=O)O)C[C@@H]1OC[C@H](C[C@@H]2O[C@H]2[C@@H](C)[C@H](C)O)[C@@H](O)[C@H]1O,max response,[2],-2.01%
same,max response,[1],-2.38%
same,max response,[3],-3.66%
same,Potency,[4],inactive
same,Potency,[5],inactive
same,Potency,[6],inactive
same,Potency,[7],inactive
same,Potency,[8],inactive
same,Potency,[9],inactive
same,Potency,[10],inactive
same,Potency,[11],inactive
Cc1ncc(C[n+]2csc(CCOP(=O)(O)O)c2C)c(N)n1,max response,[1],-2.14%
C[C@]12CC[C@@H]3c4ccc(OC(=O)c5ccccc5)cc4CC[C@H]3[C@@H]1CC[C@@H]2O,max response,[2],-1.32%
same,max response,[1],-12.6%
same,outcome,[3],inactive
same,outcome,[12],inactive
same,Potency,[4],inactive
same,Potency,[5],inactive
same,Potency,[6],inactive
same,Potency,[8],inactive
same,Potency,[9],inactive
same,Potency,[10],inactive
same,Potency,[11],inactive
C=CCOc1ccc(CC(=O)O)cc1Cl,max response,[1],11.1%
CC(=O)Nc1ccc(NC(=S)NC(=O)c2ccc(C(C)(C)C)cc2)cc1,max response,[2],-11.2%
same,Potency,[1],4.11 µM (active)
same,Potency,[3],16.4 µM (active)
same,Potency,[4],inactive
same,Potency,[5],inactive
same,Potency,[7],inactive
same,Potency,[9],inactive
same,Potency,[10],inactive
same,Potency,[11],10 µM (active)
O=C1c2ccccc2C(=O)c2c1ccc(O)c2O,max response,[2],4.09%
same,max response,[1],-6.82%
same,max response,[3],-5.2%
same,outcome,[13],inactive
same,outcome,[14],inactive
same,outcome,[15],inactive
same,outcome,[16],inactive
same,outcome,[17],inactive
same,Potency,[4],inactive
same,Potency,[5],inactive
same,Potency,[6],inactive
same,Potency,[7],inactive
same,Potency,[8],inactive
same,Potency,[9],inactive
same,Potency,[10],inactive
same,Potency,[11],inactive
CC(C)(C)CC(C)(C)c1cc(Cc2cc(C(C)(C)CC(C)(C)C)cc(-n3nc4ccccc4n3)c2O)c(O)c(-n2nc3ccccc3n2)c1,max response,[1],-2.05%
CC(C)CN(C[C@@H](OP(=O)(O)O)[C@H](Cc1ccccc1)NC(=O)O[C@H]1CCOC1)S(=O)(=O)c1ccc(N)cc1,max response,[1],1.96%
O=C[C@H](O)[C@@H](O)[C@@H](O)[C@H](O)CO,max response,[1],-13.6%
CC[C@@H](C)CCCCC(=O)N[C@H](CCN)C(=O)N[C@@H](C(=O)N[C@H](CCN)C(=O)N[C@@H]1CCNC(=O)C([C@@H](C)O)NC(=O)[C@@H](CCN)NC(=O)[C@@H](CCN)NC(=O)[C@@H](CC(C)C)NC(=O)[C@@H](Cc2ccccc2)NC(=O)[C@@H](CCN)NC1=O)[C@@H](C)O (stereo partly drawn) (X3-[dDab][d(aThr)][dDab][dDab][dDab][dF][dL][dDab][dDab][ξThr(3R)]; lactam 4-C),max response,[1],15.7%
CCCC(=O)O,max response,[1],2.03%
FC(F)OC(Cl)C(F)(F)F (centres undefined),max response,[1],0.674%
CC/C=C\C/C=C\C/C=C\C/C=C\C/C=C\CCCC(=O)O,max response,[1],-1.96%
C[C@@H]1C[C@H]2[C@@H]3CCC4=CC(=O)C=C[C@]4(C)[C@@]3(F)[C@@H](O)C[C@]2(C)[C@@]1(O)C(=O)COC(=O)c1cccc(S(=O)(=O)O)c1,max response,[1],21.4%
NS(=O)(=O)c1cc2c(cc1Cl)NC(Cc1ccccc1)NS2(=O)=O (centres undefined),max response,[1],-0.731%
FCOC(C(F)(F)F)C(F)(F)F,max response,[1],6.78%
CC(C)CCC[C@@H](C)[C@H]1CC[C@H]2[C@@H]3CC=C4C[C@@H](O)CC[C@]4(C)[C@H]3CC[C@]12C,max response,[1],-10.6%
O[C@@H]([C@H](O)[C@H](O)CBr)[C@H](O)CBr,max response,[1],-3.83%
NCCC[C@H](N)CC(=O)N[C@H]1CNC(=O)[C@H]([C@H]2C[C@H](O)NC(N)=N2)NC(=O)/C(=C/NC(N)=O)NC(=O)[C@H](CO)NC(=O)[C@H](CO)NC1=O (β3hOrn-[Dap]SS[ΔAla(Z-3-ureido)][X5]; lactam 1-C),max response,[1],-0.188%
CC(C)=CCC/C(C)=C/CC/C(C)=C/CC/C(C)=C/CC1=C(C)C(=O)c2ccccc2C1=O,max response,[1],5.32% and -12.9%
CCOC(=O)[C@H](CS)NCCN[C@@H](CS)C(=O)OCC,max response,[1],6.15%
CCCOC(=O)c1ccccc1O,max response,[1],-1.94%
COc1ccc(C(=O)c2ccc(C)cc2)c(O)c1,max response,[1],4.04%
O=P(O)(O)OC[C@H]1O[C@](O)(COP(=O)(O)O)[C@@H](O)[C@@H]1O,max response,[1],1.63%
OCl,max response,[1],19.8%
CCCC(CCC)C(=O)OC1C[C@H]2CC[C@@H](C1)[N+]2(C)C (some centres undefined),max response,[1],11.2% and 16.2%
COc1ccc(C(=O)/C(Br)=C\C(=O)O)cc1,max response,[1],19.2%
Cc1c(C)c2c(c(C)c1OC(=O)CCC(=O)O)CC[C@@](C)(CCC[C@H](C)CCC[C@H](C)CCCC(C)C)O2,max response,[1],3.34%
COC(=O)CCC[N+](C)(C)C,max response,[1],-6.27%
COc1ccc(/C=C/C(=O)OCCC(C)C)cc1,max response,[1],-0.838%
CCC(C(=O)NC(N)=O)c1ccccc1 (centres undefined),max response,[1],4%
FC(F)(F)C(F)(F)C(F)(F)C(F)(F)C(F)(F)C(F)(F)F,max response,[1],6.4%
CCc1ncnc2cc(OC)c(OC)cc12,max response,[1],-4.18%
COc1ccc(/C=C/C(=O)O)cc1,max response,[1],-11.7%
CC(=O)[C@H]1CC[C@H]2[C@@H]3C=CC4=CC(=O)CC[C@@]4(C)[C@H]3CC[C@]12C,max response,[1],-2.63%
C=Cc1c(C)c2cc3nc(cc4[nH]c(cc5nc(cc1[nH]2)C(C)=C5CCC(=O)OC)c(CCC(=O)O)c4C)[C@@]1(C)C3=CC=C(C(=O)OC)[C@H]1C(=O)OC,max response,[1],-15.7%
O=C(NNCNNC(=O)c1ccncc1)c1ccncc1,max response,[1],1.42%
CC1(C)[C@H]2CC[C@]1(C)[C@H](O)C2,max response,[1],-0.648%
Cc1cc(-c2ccc(N=Nc3ccc4c(S(=O)(=O)O)cc(S(=O)(=O)O)c(N)c4c3O)c(C)c2)ccc1N=Nc1ccc2c(S(=O)(=O)O)cc(S(=O)(=O)O)c(N)c2c1O,Potency,[1],8.2 µM (active)
